Assay results: the supplement of paper PMC6555819

test system: VDR:RXRa (NR concentration 270 nM, RXRa partner concentration 90 nM); assay: PBM binding z-score (relative to random genomic background probes); higher = stronger binding; sequences stand for … in GC…GCGATTGACAGCGTAGAATGAAGG
Procedure: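 Protein-binding microarray (Agilent 4x180K custom design, double-stranded 60-nt probes: 5' GC cap, 34-nt variable region, 24-nt constant primer region; full probe sequence given). Purified or IVT nuclear receptor:RXRα heterodimers (3:1 NR:RXRα, mostly 270:90 nM) or homodimers were incubated for 1 h in PBS with 2% milk and no ligand, then detected with Alexa488 antibodies. Fluorescence from o1-orientation probes (~5 replicates averaged) was converted to z-scores against 500 random hg19 background probes. Variable regions are seed direct-repeat (DR0–DR5) sites, all their single-nucleotide variants and half-site ablations.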

Row | Sequence | PBM binding z-score
1 | CGTCCAAGGTCATCAGGTCAGTGAAAGCGACGTG | 5.43
2 | TAGACTAGGTCAGATCGGGCCAGTATACGCTATA | 0.598
3 | CGAACTAGGTCAGAACAGGACAGTGAGGGATGAT | 0.739
4 | TCTGCTAGGTCAACGATGGTTAGCTAATCTGCTA | 1.26
5 | TCCTATAGGTAATACAGGTGAAAGTCGGCATCTA | 0.718
6 | CCTAGTTGCTCAAGGTCACACACGCTATAGGTAC | 4.26
7 | TCATATAGGTATATGCTAGGTGAAAGTCCGATCT | 0.832
8 | TCATATAGGTAAAGGCGAAAGTCGAACGATATGA | 0.324
9 | CCTTACGGGTCAAGGTTATAGCTCGGGTGGTACG | 3.3
10 | ATATGTAGGTTAAGGGTCGTTCAGGTTGGTTCGC | 3.88
11 | CGAACGAGGGCATGAGTTGATAGCCAATGCCGAT | 1.09
12 | TCGAGTAGGTTAGGGGCATTAAGAATGGCGTCGA | 0.706
13 | TCTTGTAGATCAAGAAGGTTAAGAAAGCCTGAGT | 1.16
14 | CCGACTGGGGCAAAGGTTACCATACTCAGTACGA | 1.68
15 | CGTCCAAGGTCAGAGAAGTCAGTGAATGCCGAGT | 3.15
16 | CAAATTAGGTCAAGAGGTCAAAGTCCGCTTCCCG | 6.35
17 | TCATATAGGTAAGACAGGTGAAAGTCGGCATCTA | 0.987
18 | CCTCGAAGGACAGAAGGTCAGAGCTGTCCGCTTT | 0.957
19 | GCGACTGGGGCATCAGCAGGTTACCATCACTTAA | -0.265
20 | GCGCCTGGGGCATCAGCAGGTTACCATAACTTAA | -0.28

Row | Sequence | PBM binding z-score
21 | AAAGACAGGTGATGAAGGTAACTCAGGCTATCAT | 0.521
22 | TAGCCTAGGTCATGCGGGCCGGTATAGTGTCGGC | 2.22
23 | ATACCAAGGTGATCGTGAGGTGGTTGATACTAAC | -0.0231
24 | TCTAGCAGGCCAGGGGGTCACTCAAGAGGTACGG | 4.25
25 | CCTTACGGGTCACGAGGTTATAGAACGACGAGCG | 5.31
26 | GCGACTGGGGCATCAGCGGGTTACCATAACTTAA | -0.262
27 | TCTAGTTGGTCACGGAGGTCAAACACGACGGGTA | 6.21
28 | AGTCAACGTTCACTAGGTAACGTAAGATTCAGCT | -0.186
29 | CAGGCTAGGTCAGGGCCAGTATAGGAGGAACGTT | 0.258
30 | CCTTACGGGTCAAGGTTATAACACGGGTGGTACG | 3.51
31 | CCTTACGGGTCACTCCAGGTTATAGGATCGGAGT | 4.34
32 | CCTCTGAGGACAGAAGGTCAGAGCTGTCCGCTTT | 1.2
33 | CGAACTAGCTCATCCAGGACAGTGAATACATTGA | -0.134
34 | ACTATTAGTTGAGACGAGGGCAACAGATAGGTTG | 0.625
35 | CCTAGCAGGCCAATCTCGGTCACTCAAGGCTTGA | -0.37
36 | TATACAGGGTCAAAGGCCTGAGTACGAATGTCGA | 4.53
37 | GATACCGGGTCAGCTAGAGGCCAGAGTATGGAAA | 2.26
38 | TCATATAGTTAAACAGGTGAAAGTCCGTAAGTTA | 1.21
39 | CGTCCAAGGTCATCGGAGGTCAGTGAAGACAGAT | 7.04
40 | AGGATGAGGTTACCAAAGATCAGGGAAACGCTTG | 1.45
